# Experimental data from PubChem BioAssay.
# Activity calls are given as the source filed them.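 The calls were made as follows, unless noted: active = inhibition of the reporter signal at or above 50%; inactive = inhibition below 50%.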
# What was measured:
# [1] = inhibitors of TNFa-induced NFkB p65 translocation, primary screen, imaging, HUVEC, MLSMR starter and 10KST1 sets (AID 438;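 active = inhibition above 20% together with a positive visual image hit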;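 also: compound added about 3h40 before a 20 min TNFalpha stimulation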;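 as to inhibition: signal is the nuclear over cytoplasmic p65 intensity ratio per well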); settings: HUVEC TNFa-induced p65 nuclear translocation; cell count: measured here: nuclei count (cytotoxicity indicator), at 2.08 µM; inhibition: at 2 µM, stronger effect = higher value, 0% TNFa-plus-vehicle, 100% no-TNFa wells
# [2] = reduction of polyQ htt aggregates in cells – imaging, exon1htt(103Q)mCFP cells, high-content imaging, primary screen (AID 483;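 active = visual image review flags a hit and inhibition of aggregation exceeds 20%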;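 also: compound exposure lasted 3 days before fixation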;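 as to nuclei count: percent of the per-plate median nuclei count of sample wells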); settings: exon1htt(103Q)mCFP cell line, aggregate imaging, at 2 µM; inhibition of aggregation: stronger effect = higher value; nuclei count: measured here: cell count, toxicity
# [3] = endothelial E-selectin expression blockers – imaging, HUVEC, immunofluorescence, MLSMR starter and 10KST1 sets, primary screen (AID 487;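 active = visually confirmed hit in the image check and inhibition above 20%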;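 as to inhibition: signal is fraction of cell area covered by stained E-selectin grains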;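 as to nuclei count: 100% = median nuclei count of all wells on the same plate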); settings: HUVEC TNFalpha-induced E-selectin immunofluorescence imaging, at 2 µM; inhibition: stronger effect = higher value; nuclei count: measured here: cell number, toxicity
# [4] = biological target: Voltage-gated potassium channel subunit beta-2 (Rattus norvegicus) (UniProt P62483); assay: inhibitors of rat Kvbeta2 reductase activity – biochemical, NADPH fluorescence, primary screen (AID 622;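 active = fluorescence slope higher than the sample average by over 3 SD, cut at about -0.22 in these data, passing the limit was not always enough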;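 also: slope of raw intensity against log time taken from 70 to 1610 s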); settings: recombinant KvBeta, 4-cyanobenzaldehyde reduction, at 10 µM, stronger effect = higher value
# [5] = biological target: Voltage-gated potassium channel subunit beta-2 (Rattus norvegicus) (UniProt P62483); assay: enhancers of rat Kvbeta2 NADPH turnover – biochemical, NADPH fluorescence, primary screen (AID 623;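 active = NADPH fluorescence slope more negative than the mean of all samples by about 3 SD, 99.7% confidence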;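 also: fluorescence intensity change per second fitted from 20 to 320 s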); settings: Recombinant KvBeta, NADPH fluorescence decrease slope, 10 min; at 10 µM; stronger effect = lower value
# [6] = biological target: Alpha-2C adrenergic receptor (Homo sapiens) (UniProt P18825); assay: compounds altering alpha2C-coupled GIRK flux – cell-based, HEK293 alpha2C/GIRK1/2, thallium flux, primary screen (AID 624;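 active = fluorescence slope after compound addition differing from the mean of all screened samples at 99.7% confidence, in either direction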;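 also: slope of fluorescence ratio to pre-addition baseline per second over 15 to 24 s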); settings: thallium flux BTC fluorescence, at 10 µM, actives lie on both sides
# [7] = blockers of RIG-like receptor reporter activation – cell-based, Sendai virus stimulus, luciferase, 10K MLSCN set, TLR/RLR signaling modifier project, primary screen (AID 602276;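 active = inhibition at or above 50% at 10 µM; inactive = inhibition below 50%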;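 also: firefly luciferase from ISG56 promoter only with Renilla not read in this screen; 0% = Sendai virus plus DMSO and 100% = medium plus DMSO without virus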); settings: HEK293 RL24 IRF3 luciferase reporter, at 10 µM, stronger effect = higher value
# [8] = TLR3 IRF3 reporter activation blockers – cell-based, poly I:C stimulus, luciferase, 10K MLSCN set, primary screen (AID 602277); settings: HEK293-TLR3 RL24 IRF3 luciferase reporter, at 10 µM, stronger effect = higher value
# Alpha-2C adrenergic receptor (Homo sapiens), sequence (P18825 whole entry, looked up): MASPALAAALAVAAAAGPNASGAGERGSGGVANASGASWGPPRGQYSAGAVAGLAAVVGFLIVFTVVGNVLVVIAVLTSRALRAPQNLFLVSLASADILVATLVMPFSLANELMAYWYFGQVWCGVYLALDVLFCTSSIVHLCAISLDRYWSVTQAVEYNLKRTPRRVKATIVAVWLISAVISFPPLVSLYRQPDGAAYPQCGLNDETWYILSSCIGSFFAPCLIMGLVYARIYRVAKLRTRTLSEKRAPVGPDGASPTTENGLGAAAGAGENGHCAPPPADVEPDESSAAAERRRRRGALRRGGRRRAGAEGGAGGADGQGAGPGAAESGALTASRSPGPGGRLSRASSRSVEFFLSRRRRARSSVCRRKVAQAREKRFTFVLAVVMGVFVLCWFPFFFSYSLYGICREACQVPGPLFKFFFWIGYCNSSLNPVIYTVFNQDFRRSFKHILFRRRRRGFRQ
# Voltage-gated potassium channel subunit beta-2 (Rattus norvegicus), sequence (P62483 whole entry, looked up): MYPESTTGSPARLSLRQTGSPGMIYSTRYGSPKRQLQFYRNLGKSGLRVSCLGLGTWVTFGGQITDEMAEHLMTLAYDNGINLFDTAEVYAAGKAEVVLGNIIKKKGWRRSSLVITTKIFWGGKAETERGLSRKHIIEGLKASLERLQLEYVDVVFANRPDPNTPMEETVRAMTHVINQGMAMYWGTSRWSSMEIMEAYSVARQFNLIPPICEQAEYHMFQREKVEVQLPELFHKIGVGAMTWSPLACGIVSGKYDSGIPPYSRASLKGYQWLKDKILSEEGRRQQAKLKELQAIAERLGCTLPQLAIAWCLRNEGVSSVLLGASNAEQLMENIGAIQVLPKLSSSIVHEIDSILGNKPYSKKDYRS
Compound,cell count [1],inhibition [1],inhibition of aggregation [2],nuclei count [2] [%],inhibition [3],nuclei count [3] [%],fluorescence slope [4],NADPH fluorescence slope [5],slope [6],inhibition [7],inhibition [8]
CCOC(=O)c1cnc(C(C)(C)C)[nH]c1=O,328,-6.5% (inactive),-6.3% (inactive),109,-109% (inactive),142,-0.318 (inactive),-4.2e-05 (inactive),0.00422 (inactive),10.2% (inactive),17.4% (inactive)
Cc1nc(SCC(=O)Nc2cc(C)on2)c2c3c(sc2n1)CCCC3,461,2.5% (inactive),-13.2% (inactive),93.7,-33.9% (inactive),110,-0.579 (inactive),-5.9e-05 (inactive),0.00594 (inactive),6.61% (inactive),11.9% (inactive)
Cc1nnc(SCc2cn3ccsc3n2)n(N)c1=O,858,-10.7% (inactive),-21% (inactive),105,-50.6% (inactive),121,-0.641 (inactive),1.9e-05 (inactive),0.00624 (inactive),17.8% (inactive),31.6% (inactive)
Cc1ccc(-c2cc(C(=O)NCCN3CCOCC3)no2)cc1,605,1.9% (inactive),41.6% (inactive),69.9,-4% (inactive),101,-0.452 (inactive),8.4e-05 (inactive),0.0051 (inactive),-29.5% (inactive),-36.6% (inactive)
O=C(c1ccco1)N1CCN(C2=NS(=O)(=O)c3ccccc32)CC1,596,-18.6% (inactive),-11.3% (inactive),105,-3% (inactive),104,-0.463 (inactive),-1.3e-05 (inactive),0.00424 (inactive),4.61% (inactive),31.2% (inactive)
COc1ccc(C2c3c(oc4ccccc4c3=O)C(=O)N2c2ccc(C)cn2)cc1OC (stereo not drawn),865,0% (inactive),-13.4% (inactive),75,-34.6% (inactive),103,-0.605 (inactive),6.8e-06 (inactive),0.00601 (inactive),-0.686% (inactive),-4.49% (inactive)
COc1ccc(C(=O)N2CCN(C(=O)c3ccco3)CC2)cc1OC,546,-3.9% (inactive),-2.2% (inactive),108,-184% (inactive),199,-0.401 (inactive),-3.4e-05 (inactive),0.00558 (inactive),13.2% (inactive),13.7% (inactive)
Cc1ccccc1OCCCN1C(=O)C(=O)c2cccc(C)c21,833,3.7% (inactive),5% (inactive),108,-81.4% (inactive),113,-0.575 (inactive),-5e-05 (inactive),0.00604 (inactive),5.45% (inactive),-4.08% (inactive)
O=C(c1cc(S(=O)(=O)N2CCOCC2)ccc1F)N1CCCc2ccccc21,555,-26.9% (inactive),-9.6% (inactive),102,-44.9% (inactive),140,-0.382 (inactive),-4.2e-05 (inactive),0.00518 (inactive),12.6% (inactive),27.4% (inactive)
FC(F)(F)c1cc(-c2ccco2)nc(N2CCOCC2)n1,645,-8.5% (inactive),-15% (inactive),89,-83.2% (inactive),118,-0.586 (inactive),-1.4e-05 (inactive),0.00435 (inactive),16.2% (inactive),15.5% (inactive)
CN(C)S(=O)(=O)c1ccc2c(c1)c(=O)c(C(=O)NCCCN1CCCCCC1)cn2C,707,-2.8% (inactive),4.4% (inactive),101,-51.2% (inactive),106,-0.601 (inactive),-3.3e-05 (inactive),0.00602 (inactive),0.741% (inactive),31.9% (inactive)
CNC(=O)C1C2C=CC3(O2)C1C(=O)N(C1CC1)C3C(=O)NCc1ccc(OC)cc1 (stereo not drawn),199,11.8% (inactive),-5.5% (inactive),102,41.6% (inactive),98.4,-0.533 (inactive),-3.2e-05 (inactive),0.00639 (inactive),14.1% (inactive),20.2% (inactive)
O=C(CSCc1ccccn1)Nc1ccccc1,312,-8% (inactive),21.9% (inactive),95.1,4.8% (inactive),98.8,-0.437 (inactive),-4.9e-05 (inactive),0.00582 (inactive),-30.9% (inactive),-49% (inactive)
O=C(CSc1nnc2ncccn12)N1CCCCCC1,673,26.6% (active),8.3% (inactive),106,-9.5% (inactive),82.7,-0.475 (inactive),-0.000211 (inactive),0.00529 (inactive),4.98% (inactive),99.3% (active)
CCNc1nc(N2CCOCC2)nc(N(c2ccccc2)c2ccccc2)n1,324,8.2% (inactive),-29.1% (inactive),93.3,-3.9% (inactive),101,-0.388 (inactive),-5.9e-05 (inactive),0.00355 (inactive),9.87% (inactive),28.5% (inactive)
COc1ccccc1S(=O)(=O)Cc1ccc(C(=O)N2CCN(c3ccc(C)cc3)C(C)C2)o1 (stereo not drawn),566,6.1% (inactive),-8.4% (inactive),117,-2.9% (inactive),91.7,-0.527 (inactive),-2.9e-05 (inactive),0.00593 (inactive),16.6% (inactive),22.5% (inactive)
COc1cccc(NC(=O)N2CCN(C(=O)C(Cc3ccc(OC)c(OC)c3)NC(C)=O)CC2)c1 (stereo not drawn),364,-0.5% (inactive),-4% (inactive),107,-47.6% (inactive),99.9,-0.355 (inactive),-3.6e-05 (inactive),0.00701 (inactive),12.1% (inactive),22.8% (inactive)
CCOCCCNC(=O)C1CCN(S(=O)(=O)c2c(C)noc2/C=C\c2ccc(OC)cc2)CC1,345,1.2% (inactive),32.8% (inactive),99.9,-122% (inactive),114,-0.36 (inactive),3.9e-05 (inactive),0.00493 (inactive),-4.28% (inactive),0.813% (inactive)
Cc1c(C(=O)NCc2ccccc2)oc2c1C(=O)CCC2,530,-18.8% (inactive),-28.3% (inactive),101,-70% (inactive),121,-0.372 (inactive),-6.4e-05 (inactive),0.00395 (inactive),-4.65% (inactive),-7.05% (inactive)
CCOC(=O)c1ccc(NC(=O)Cn2cc3c(n2)CCC(C)C3)cc1 (stereo not drawn),711,-3.7% (inactive),-28.2% (inactive),91.4,-6% (inactive),101,-0.485 (inactive),2.3e-05 (inactive),0.00553 (inactive),12.5% (inactive),23.6% (inactive)
COc1ccc2oc(=O)c(C(=O)N3CCN(c4ccccc4F)CC3)cc2c1,365,-0.4% (inactive),-3.7% (inactive),95.9,-15.2% (inactive),109,-0.335 (inactive),2.4e-05 (inactive),0.00535 (inactive),16.3% (inactive),21.2% (inactive)
COc1ccccc1N(CC(=O)NCc1ccccn1)S(C)(=O)=O,355,-7.9% (inactive),26.7% (inactive),83.6,29.3% (inactive),75.4,-0.422 (inactive),-4.6e-05 (inactive),0.00261 (inactive),7.95% (inactive),32.3% (inactive)
COc1ccc(CN(C(=O)CSc2nnc(-c3ccccc3F)o2)c2ccc(F)cc2)cc1,560,-14.3% (inactive),15% (inactive),85.2,-118% (inactive),123,-0.421 (inactive),-3.9e-05 (inactive),0.0074 (inactive),8.03% (inactive),9.3% (inactive)
Cc1cc(-c2ccccc2)c(C#N)c(N)n1,331,-6.4% (inactive),-10.4% (inactive),94.7,-11.3% (inactive),115,-0.394 (inactive),-6.4e-07 (inactive),0.00466 (inactive),18.7% (inactive),34.2% (inactive)
COc1ccc(C(CC(=O)O)NC(=O)c2ccccc2)cc1OC (stereo not drawn),317,-1.6% (inactive),-6.3% (inactive),116,-9% (inactive),106,-0.311 (inactive),1e-05 (inactive),0.00391 (inactive),9.8% (inactive),28.8% (inactive)
COc1ccc2cc3cc(C(=O)NCC4CCCO4)oc3nc2c1 (stereo not drawn),323,-7.8% (inactive),3.3% (inactive),56.8,-20.5% (inactive),108,-0.0444 (active),-1.4e-06 (inactive),0.00645 (inactive),-11.2% (inactive),-36.3% (inactive)
COc1cccc(-c2nc(CS(=O)(=O)CC(=O)Nc3cc(C)ccc3C)c(C)o2)c1,718,-4.6% (inactive),-2.5% (inactive),59.5,-21.2% (inactive),104,-0.517 (inactive),-4.8e-05 (inactive),0.00688 (inactive),5.73% (inactive),27.7% (inactive)
CCN(CC)CCCn1c(=S)[nH]c2cc(Cl)ccc2c1=O,353,-0.2% (inactive),7.4% (inactive),100,6.9% (inactive),97.4,-0.514 (inactive),-0.000206 (active),0.00373 (inactive),12.1% (inactive),21.3% (inactive)
